tim23-1 inh: tim23-1 yeast growth inhibition. S. cerevisiae tim23-1 growth, BacTiter-Glo luminescence, 24 h. inhibition, % at 20 µM. 1.3% of 330,000 active;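 active means growth inhibition of the mutant yeast at or above 50%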;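 further: temperature-sensitive mutant grown at 25 °C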
tim10-1 inh: growth inhibitors of tim10-1 mutant yeast | S. cerevisiae tim10-1 ts strain growth, BacTiter-Glo, 24 h | inhibition, % at 20 µM | 2.2% of 330,000 active;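 active means inhibition of at least 40%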;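 further: mutant grown at 25 °C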
SKKanGAS inh: SKKanGAS growth inhibition | inhibition, % at 7.5 µM | AID 1662 | 1.3% of 300,000 active | S. pyogenes SKKanGAS, kanamycin growth, BacTiter-Glo, 6 h;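 active means mean replicate score, as percent of positive control median, at least 50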;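 further: strain carries kanamycin resistance gene driven by streptokinase promoter and grows in 40 µg/ml kanamycin; loss of luminescence reflects streptokinase promoter inhibition or plain growth inhibition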
NALP3 yeast inh: NALP3 inhibition in yeast. Yeast reconstituted NLRP3/ASC/caspase-1, beta-gal luminescence, 24 h. inhibition, % at 10 µM. 0.39% of 330,000 active;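 active means inhibition of 50% or more; inactive means inhibition below 50%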
TIM10 inh: TIM10 yeast growth inhibition; S. cerevisiae TIM10 strain growth, BacTiter-Glo luminescence, 24 h; AID 463195; inhibition, % at 10 µM; 1.4% of 330,000 active;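 active means inhibition of 40% or more at the single tested concentration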;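 further: wild-type TIM10 isogenic control strain grown at permissive 25 °C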
tim10-1 conf: tim10-1 yeast growth inhibition, confirmed; inhibition, % at 20 µM; shares compounds with tim10-1 inh; 56% of 7,400 active; S. cerevisiae tim10-1 ts strain growth, BacTiter-Glo, 24 h;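 active means inhibition of yeast growth at or above a set limit in either of two repeat tests at 20 µM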;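 further: tim10-1 mutant grown at permissive 25 °C to find synthetic lethal compounds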
tim10 confirm: TIM10 yeast growth inhibition, confirmed. inhibition, % at 10 µM. 63% of 4,600 active. shares compounds with TIM10 inh. S. cerevisiae tim10 strain growth, BacTiter-Glo luminescence, 24 h;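 active means inhibition of yeast growth at or above a set limit in either of two replicates at 10 µM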; further: this counterscreen used the strain with wild-type TIM10
tim23-1 conf: tim23-1 yeast growth inhibition, confirmed; AID 463218; inhibition, % at 20 µM; 83% of 4,400 active; shares compounds with tim23-1 inh; S. cerevisiae tim23-1 growth, BacTiter-Glo luminescence, 24 h;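 active means inhibition above about 39% in either of two replicate wells at 20 µM, limit read from the data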;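 further: temperature-sensitive tim23-1 mutant grown at 25 °C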
A number is an active result; . = inactive; / = no result given. An excerpt weighted towards active compounds, which were near 4.6% of everything screened.

SMILES	tim23-1 inh	tim10-1 inh	SKKanGAS inh	NALP3 yeast inh	TIM10 inh	tim10-1 conf	tim10 confirm	tim23-1 conf
CC(=O)Nc1ccc(N=Cc2c(O)c(C(=O)Nc3ccccc3)cc3ccccc23)cc1	64	49	61	.	63	.	.	.
O=[N+]([O-])c1cc(Cl)cc2c1nc(NCCO)c1ccccc12	55	67	.	.	.	50	/	47
CC1CCN(S(=O)(=O)c2ccc(NC(=O)c3cccs3)cc2)CC1	54	42	.	.	42	50	53	59
Cc1ccc2nc(N3C(=O)C(O)=C(C(=O)c4ccc(C)o4)C3c3ccc(O)cc3)sc2c1 (centres undefined)	.	.	/	.	.	/	/	/
CN(c1ccc(O)cc1)c1nc(-c2cccs2)cs1	72	49	.	.	64	44	57	52
O/N=C(\c1ccc(Cl)cc1)c1cc2ccccc2o1	67	46	.	.	53	67	60	64
NC(=O)CN1CCN(Cc2ccc3c(c2)OCO3)CC1	.	.	.	.	.	/	/	/
CC1=C(C)CC2(SC1)C(=O)N(c1ccccc1)N=C2N (centres undefined)	.	.	.	.	.	/	/	/
CCOC(=O)c1ccsc1NC(=O)CCS(=O)(=O)c1ccccc1	62	54	.	.	43	42	38	51
CCc1ccccc1NCC(=O)Nc1ccc(Cl)c(C(F)(F)F)c1	52	68	.	.	48	54	.	57
CC1CCc2c(C(=O)NCCN3CCOCC3)csc2C1 (centres undefined)	.	.	.	.	.	/	/	/
OCCCNc1nc(-c2ccc(Cl)cc2)nc2ccccc12	60	43	.	.	.	.	/	.
CCCCCCCCCCOC(=O)Cn1c(COc2ccc(Cl)cc2)[n+](C)c2ccccc21	92	97	108	.	55	92	54	91
COc1ccc(S(=O)(=O)N(C)C[C@H]2Oc3c(cccc3N(C)C)C(=O)N([C@H](C)CO)C[C@@H]2C)cc1	.	.	/	.	.	/	/	/
COc1ccc(/C=C\C(=O)c2c(O)ccc3c(C)cc(=O)oc23)cc1	53	52	.	.	.	36	/	51
CCOc1ccc2c(c1)C(c1cccs1)=NNC(c1cccnc1)=N2	.	.	.	.	.	/	/	/
CCCCn1c(CCNC(=O)c2ccco2)nc2ccccc21	.	.	.	.	.	/	/	/
CC(C)(C)C(=O)/C(=C/c1ccc(Cl)cc1)n1cncn1	52	51	.	.	.	35	/	.
COc1ccc(/C=C/C(=O)NC(=S)Nc2ccccn2)cc1	.	.	.	.	.	/	/	/
N#C/C(=C\c1ccc(Sc2ccccc2)o1)c1nc2ccccc2[nH]1	.	.	.	.	.	/	/	/
CC(SC#N)C(=O)C12CC3CC(CC(C3)C1)C2 (centres undefined)	66	53	.	.	55	39	41	50
COc1ccc(Nc2nc(-c3cccs3)nc3ccccc23)cc1	.	.	.	.	.	/	/	/
COc1ccc(C/C(N)=N/OC(=O)c2cccs2)cc1	85	46	.	.	77	63	74	80
COc1cc2c(cc1OC)CN(C(=O)c1ccncc1)CC2	.	.	.	.	.	/	/	/
O=C(O)c1ccccc1Nc1cc(Cl)c2nonc2c1[N+](=O)[O-]	.	.	.	.	.	/	/	/
SMILES	tim23-1 inh	tim10-1 inh	SKKanGAS inh	NALP3 yeast inh	TIM10 inh	tim10-1 conf	tim10 confirm	tim23-1 conf
Cc1cccc(CS(=O)(=O)Cc2ccc(C(=O)NC3CCCC3)o2)c1	.	.	.	.	.	/	/	/
COc1cc(Nc2ccccn2)cc(C(=O)Nc2cccc(C(F)(F)F)c2)c1	51	49	.	.	.	36	/	65
O=C(N/N=C/c1ccco1)c1cc(-c2ccccc2)nc2ccccc12	.	.	.	.	.	/	/	/
O=C(Nc1ccccc1)Nc1ccc(Br)c(Cl)c1	.	.	.	.	.	/	/	/
Cc1cccc(NC(=O)C(C)SCc2nc3sc4c(c3c(=O)[nH]2)CCCC4)n1 (centres undefined)	.	.	.	.	.	/	/	/
CC(=O)Oc1cccc(C(=O)Nc2ccccc2C(=O)N2CCCC2)c1	.	.	.	.	.	/	/	/
O=C(NC1CC1)c1ccc2c(c1)C1C3CCC(C3)C1C(c1ccccc1)N2 (centres undefined)	62	50	.	.	41	42	.	54
O=C(c1ccccc1)C(CCC(CN1CCOCC1)C(=O)c1ccccc1)CN1CCOCC1 (centres undefined)	53	54	.	.	60	48	68	47
COc1ccc(/C=C/C(=O)c2c(O)ccc3c(C)cc(=O)oc23)cc1	50	51	.	.	55	47	57	60
COc1ccccc1N1CCN(C(=O)C2CCC(CNS(=O)(=O)c3ccc(NC(C)=O)cc3)CC2)CC1 (centres undefined)	.	.	.	.	.	/	/	/
CCOc1cc(/C=C2\SC(=NC)N(C)C2=O)cc(Cl)c1OC(C)=O	.	.	.	.	.	/	/	/
COc1ccc(CCNS(=O)(=O)c2ccc3c(c2)OCCO3)cc1	59	50	.	.	49	42	.	56
Cc1ccc(/C(N)=N/OC(=O)C23CC4CC(CC(C4)C2)C3)cc1	80	58	.	.	85	42	86	67
N/C(=N\OC(=O)CCC1CCCCC1)c1ccc([N+](=O)[O-])cc1	67	83	.	.	60	79	51	70
CN1C(=O)/C(=C\c2cc(N=Nc3ccccc3)ccc2O)SC1=S	62	42	83	.	.	.	/	67
O=C1CC(c2ccccc2Oc2cccc(Cl)c2)C(n2cncn2)C(=O)C1C1NCCc2ccccc21 (centres undefined)	.	.	.	.	.	/	/	/
CC1CCCCN1S(=O)(=O)c1ccc(NC(=O)c2cccs2)cc1 (centres undefined)	54	54	.	.	51	48	52	71
O=C(Oc1ccc(Br)cc1C(=S)N1CCCC1)c1ccccc1Cl	.	.	.	.	.	/	/	/
Cc1oc2c(O)c(O)ccc2c(=O)c1-c1cnn(-c2ccccc2)c1	.	.	.	.	.	/	/	/
Oc1c(N=Nc2ccccn2)ccc2ccccc12	53	72	69	.	41	53	46	76
C[C@H](CO)N1C[C@H](C)[C@@H](CN(C)C)Oc2c(NS(=O)(=O)c3ccc(F)cc3)cccc2C1=O	.	.	/	.	.	/	/	/
COc1cc(CCC(=O)OCC(=O)NCCc2ccc(S(N)(=O)=O)cc2)cc(OC)c1OC	.	.	/	.	.	/	/	/
CC1=C(C#N)C(c2ccccc2)C2=C(N1)c1ccccc1C2=O (centres undefined)	.	.	.	.	.	/	/	/
O=C(NCC1CCCO1)c1ccc(Br)c(S(=O)(=O)N2CCOCC2)c1 (centres undefined)	.	.	/	.	.	/	/	/
Cc1occc1C(=O)N/N=C/c1ccc(-c2ccccc2)cc1	63	59	55	.	43	56	41	57
Cc1cccc(N2CCN(C(=O)c3ccc4[nH]c(C)c(C)c4c3)CC2)c1C	.	.	/	.	.	/	/	/
COc1ccc(/C(N)=N/OC(=O)CC2CCCCC2)cc1	57	59	.	.	66	64	38	54

From PubChem BioAssay
